Where “and” joins values, the source holds several entries; their conditions need not be identical. Identical values can stand only once. Inconclusive results are not listed. Calls of active or inactive are those of the source. Unless noted, calls follow the shape of the dose curve; as a rule, active = well fitted curve in the direction sought with a large enough effect; inconclusive = small, poorly fitted or top-dose-only effect, or another doubt; inactive = no such curve, though single readings can be large; an effect the other way counts as inactive or inconclusive.
Assays:
[1] = test system: MKL-2; experiment: qHTS assay to identify novel small-molecules to repurpose for Merkel cell carcinoma treatment (AID 1296009); conditions: MCC and control cell lines, CellTiter-Glo viability, 72 h; series mostly up to 46 µM; also: nearly all actives have a fitted effect of over 60% in size; also: potency is read from the fitted curve at half-maximal effect
In short: (§1)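 Cell viability, measured as CellTiter-Glo luminescence, was normalized between DMSO and no-cell wells. The cells had been exposed to 8- or 11-point compound dilutions for 72 hr at 37 degree celsius.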

[2] = test system: UISO; experiment: as above; conditions: MCC and control cell lines, CellTiter-Glo viability, 72 h; series mostly up to 46 µM
In short: as §1

[3] = test system: WaGa; experiment: as above; conditions: MCC and control cell lines, CellTiter-Glo viability, 72 h; series mostly up to 46 µM
In short: as §1

[4] = test system: C33A; experiment: Primary qHTS to identify gynecologic anti-cancer compounds using libraries of approved drugs and bioactive compounds (AID 1345084); conditions: Gynecologic cancer cell panel viability, ATPlite luminescence, 48 h; series mostly up to 57.5 µM; also: nearly all actives have a fitted effect of over 55% in size; also: potency is read from the fitted curve at half-maximal effect
In short: (§2)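 Luminescence from the ATPlite ATP-monitoring reagent indicates viable cell number; lower signal means cytotoxicity. Cells received compound 16 h after seeding and were exposed for 48 h across five concentrations.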

[5] = test system: CASKI; experiment: as above; conditions: Gynecologic cancer cell panel viability, ATPlite luminescence, 48 h; series mostly up to 57.5 µM
In short: as §2

[6] = test system: Es-2; experiment: as above; conditions: Gynecologic cancer cell panel viability, ATPlite luminescence, 48 h; series mostly up to 57.5 µM
In short: as §2

[7] = test system: HeLa; experiment: as above; conditions: Gynecologic cancer cell panel viability, ATPlite luminescence, 48 h; series mostly up to 57.5 µM
In short: as §2

[8] = test system: Hek293T; experiment: as above; conditions: Gynecologic cancer cell panel viability, ATPlite luminescence, 48 h, control line for the selectivity index; series mostly up to 57.5 µM
In short: as §2

[9] = test system: JEG-3; experiment: as above; conditions: Gynecologic cancer cell panel viability, ATPlite luminescence, 48 h; series mostly up to 57.5 µM
In short: as §2

[10] = test system: OV90; experiment: as above; conditions: Gynecologic cancer cell panel viability, ATPlite luminescence, 48 h; series mostly up to 57.5 µM
In short: as §2

[11] = test system: PA-1; experiment: as above; conditions: Gynecologic cancer cell panel viability, ATPlite luminescence, 48 h; series mostly up to 57.5 µM
In short: as §2

[12] = test system: SKOV3; experiment: as above; conditions: Gynecologic cancer cell panel viability, ATPlite luminescence, 48 h; series mostly up to 57.5 µM
In short: as §2

[13] = test system: Tov-21-G; experiment: as above; conditions: Gynecologic cancer cell panel viability, ATPlite luminescence, 48 h; series mostly up to 57.5 µM
In short: as §2

[14] = test system: Tov112D; experiment: as above; conditions: Gynecologic cancer cell panel viability, ATPlite luminescence, 48 h; series mostly up to 57.5 µM
In short: as §2

[15] = Drug repurposing screens with cells derived from glioblastoma tumor samples (AID 1345199); conditions: GBM patient neurospheres viability, ATP luminescence, 48 h; also: nearly all actives have a fitted effect of over 40% in size; also: potency is read from the fitted curve at half-maximal effect; as to activity, negative = cell killing: % is scaled to controls: 0 for no effect and ±100 for the full control effect
In short: (§3)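 Primary testing used CD133+ neurospheres from four GBM patients, seven concentrations, 48 h exposure and ATP-based viability; confirmation added three slower-growing patient lines.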

[16] = test system: astro; experiment: as above; conditions: viability, ATP luminescence, 48 h; series mostly up to 45.9 µM
In short: as §3

[17] = biological target: Nuclear receptor subfamily 1 group I member 2 (Rattus norvegicus) (UniProt Q9R1A7); experiment: qHTS assay for small molecule activators of the rat pregnane X receptor (rPXR) signaling pathway (AID 651751; call rule not given here; also: 0% is about no effect); conditions: rPXR reporter cells, luciferase (One-Glo), 24 h
Sequence of Nuclear receptor subfamily 1 group I member 2 (Rattus norvegicus) (Q9R1A7 whole entry, looked up): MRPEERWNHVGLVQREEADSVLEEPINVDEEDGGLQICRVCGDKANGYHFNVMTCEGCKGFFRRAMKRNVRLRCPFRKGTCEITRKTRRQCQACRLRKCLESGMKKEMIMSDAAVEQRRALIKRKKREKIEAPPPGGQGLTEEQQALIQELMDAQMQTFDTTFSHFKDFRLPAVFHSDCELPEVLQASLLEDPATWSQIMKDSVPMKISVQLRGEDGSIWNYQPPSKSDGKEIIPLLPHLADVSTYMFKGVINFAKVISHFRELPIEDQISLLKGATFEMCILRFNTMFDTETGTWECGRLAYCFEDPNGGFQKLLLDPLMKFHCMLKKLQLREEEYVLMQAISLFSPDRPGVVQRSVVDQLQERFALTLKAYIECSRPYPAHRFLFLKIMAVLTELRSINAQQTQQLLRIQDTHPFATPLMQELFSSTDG

[18] = test system: NIH3T3; experiment: qHTS assay to identify novel small-molecules to repurpose for Merkel cell carcinoma treatment (AID 1296009); conditions: MCC and control cell lines, CellTiter-Glo viability, 72 h; at 44.8 µM (top of the series) unless noted; also: nearly all actives have a fitted effect of over 60% in size; also: potency is read from the fitted curve at half-maximal effect
In short: as §1

[19] = test system: CAOV3; experiment: Primary qHTS to identify gynecologic anti-cancer compounds using libraries of approved drugs and bioactive compounds (AID 1345084); conditions: Gynecologic cancer cell panel viability, ATPlite luminescence, 48 h; series mostly up to 57.5 µM; also: nearly all actives have a fitted effect of over 55% in size; also: potency is read from the fitted curve at half-maximal effect
In short: as §2

[20] = qHTS assay for small molecule activators of the human pregnane X receptor (PXR) signaling pathway (AID 720659; call rule not given here; also: 0% is about no effect)
[21] = at 45.9 µM (top of the series), tumour line B
[22] = at 45.9 µM (top of the series), tumour line D
[23] = at 46 µM (top of the series), tumour line A
[24] = at 46.1 µM (top of the series), tumour line C

CNCC(=O)c1ccc(O)c(O)c1
inactive: Potency [1] | Potency [2] | Potency [3] | Potency [4] | outcome [5] | Potency [6] | Potency [7] | outcome [8] | outcome [9] | Potency [10] | Potency [11] | outcome [12] | Potency [13] | Potency [14] | activity, negative = cell killing [15, 21] -11.2% | activity, negative = cell killing [15, 22] -3.6% | Potency [16]

CCC(C)(C)c1ccc(O)cc1
inactive: Potency [1] | Potency [2] | Potency [3] | Potency [4] | outcome [5] | Potency [6] | Potency [7] | outcome [8] | outcome [9] | Potency [10] | Potency [11] | outcome [12] | Potency [13] | Potency [14] | activity, negative = cell killing [15, 21] -7.41% | activity, negative = cell killing [15, 22] 13.4% | activity, negative = cell killing [15, 23] -14.1% | activity, negative = cell killing [15, 24] -3.53% | Potency [16] | max response [17] 1.88% and -0.811%

COP(=S)(OC)Oc1ccc(S(=O)(=O)N(C)C)cc1
inactive: Potency [1] | Potency [2] | Potency [3] | Potency [4] | outcome [5] | Potency [6] | Potency [7] | outcome [8] | outcome [9] | Potency [10] | Potency [11] | outcome [12] | Potency [13] | Potency [14] | activity, negative = cell killing [15, 21] -4.11% | activity, negative = cell killing [15, 22] -25% | activity, negative = cell killing [15, 23] -29.3% | Potency [16]

NCCc1ccc(O)cc1
inactive: outcome [18] | Potency [2] | Potency [4] | outcome [19] | outcome [5] | Potency [6] | Potency [7] | outcome [8] | outcome [9] | Potency [10] | Potency [11] | outcome [12] | Potency [13] | Potency [14] | activity, negative = cell killing [15, 21] -7.62% | activity, negative = cell killing [15, 22] 3.08% | activity, negative = cell killing [15, 23] -19.3% | Potency [16] | max response [17] 0.0715% | outcome [20]

Cc1ncsc1CCCl
inactive: Potency [1] | Potency [2] | Potency [3] | Potency [4] | outcome [5] | Potency [6] | Potency [7] | outcome [8] | outcome [9] | Potency [10] | Potency [11] | outcome [12] | Potency [13] | Potency [14] | activity, negative = cell killing [15, 21] -10.2% | activity, negative = cell killing [15, 22] -8.99% | activity, negative = cell killing [15, 23] 4.91% | Potency [16]

CC(C)(C)NCC(O)c1ccccc1Cl (centres undefined)
inactive: Potency [1] | Potency [2] | Potency [3] | Potency [4] | outcome [5] | Potency [6] | Potency [7] | outcome [8] | outcome [9] | Potency [11] | outcome [12] | Potency [13] | Potency [14] | activity, negative = cell killing [15, 21] -9.73% | activity, negative = cell killing [15, 22] -4.92% | Potency [16]

C[C@]12CCC(=O)C=C1CC[C@@H]1[C@@H]2CC[C@]2(C)C(=O)CC[C@@H]12
inactive: Potency [1] | Potency [4] | outcome [5] | Potency [6] | outcome [8] | outcome [9] | Potency [10] | outcome [12] | Potency [13] | Potency [14] | activity, negative = cell killing [15, 21] -22.1% | Potency [16] | max response [17] 5.29% and 4.66%
active: Potency ([15]; tumour line A) 10 µM

O=C1OC(CCN2CCCCC2)OC1(c1ccccc1)c1ccccc1 (centres undefined)
active: Potency [1] 6.68 µM
inactive: Potency [4] | outcome [19] | outcome [5] | Potency [6] | Potency [7] | outcome [8] | outcome [9] | Potency [10] | Potency [11] | outcome [12] | Potency [13] | Potency [14]

C[C@]12CC[C@@H]3c4ccc(OC(=O)N(CCCl)CCCl)cc4CC[C@H]3[C@@H]1CC[C@@H]2O
active: Potency [7] 35.5 µM
inactive: Potency [1] | Potency [2] | Potency [3] | activity, negative = cell killing [15, 21] -7.93% | activity, negative = cell killing [15, 22] -5.83% | activity, negative = cell killing [15, 23] -29.8%

CC(C)=CC1C(C(=O)OCN2C(=O)C3=C(CCCC3)C2=O)C1(C)C (centres undefined)
inactive: Potency [1] | Potency [2] | Potency [3] | Potency [4] | outcome [5] | Potency [6] | Potency [7] | outcome [9] | Potency [10] | Potency [11] | Potency [13] | Potency [14] | activity, negative = cell killing [15, 21] -18.8% | activity, negative = cell killing [15, 22] -12.7%

C[C@]12Cc3cn[nH]c3C[C@@H]1CC[C@@H]1[C@@H]2CC[C@@]2(C)[C@H]1CC[C@]2(C)O
inactive: Potency [1] | Potency [3] | Potency [4] | outcome [5] | Potency [6] | Potency [7] | outcome [8] | outcome [9] | Potency [10] | Potency [11] | outcome [12] | Potency [13] | Potency [14]

C[C@](O)(CS(=O)(=O)c1ccc(F)cc1)C(=O)Nc1ccc(C#N)c(C(F)(F)F)c1
inactive: activity, negative = cell killing [15, 21] -21.4%
active: Potency [1] 23.5 µM | Potency [3] 13.2 µM | Potency ([15]; tumour line A) 12.6 µM

CC(C(=O)c1ccccc1)N(C)C (centres undefined)
inactive: Potency [1] | Potency [2] | Potency [3] | outcome [5] | Potency [6] | Potency [7] | outcome [9] | Potency [10] | Potency [11] | outcome [12] | Potency [13] | Potency [14]

NNc1ccccc1
inactive: Potency [1] | Potency [3] | Potency [4] | outcome [19] | outcome [5] | Potency [6] | Potency [7] | outcome [8] | outcome [9] | Potency [10] | Potency [11] | Potency [13] | Potency [14] | activity, negative = cell killing [15, 21] -3.46% | activity, negative = cell killing [15, 22] -1.72% | activity, negative = cell killing [15, 23] -20.5% | activity, negative = cell killing [15, 24] 11.9% | Potency [16]

O=C(Nc1ccc(Br)cc1)c1cc(Br)cc(Br)c1O
inactive: Potency [1] | Potency [2] | Potency [4] | outcome [19] | outcome [5] | outcome [8] | Potency [11] | outcome [12] | Potency [13] | Potency [14]

Reference: PubChem BioAssay (NCATS)
